From publication PMC13083723 (Patterns, 2026)
Screen size: about 5,400 compounds; about 190 (3.5%) showed an effect of 50% or more. Shown is part of a subset that was picked to be rich in strong results.

Each molecule was assayed on Vero-E6 (assay: primary screen, phospholipidosis by LipidTOX staining; higher = more effect of the substance). Settings: 10 µM.
Protocol: To measure drug-induced PLD in Vero-E6 cells, we used the HCS LipidTOX Red Phospholipidosis Detection Reagent (Invitrogen, #H34351), which is non-toxic to cell growth and remains well retained after aldehyde fixation. In this setup, compounds (at 10 μM concentration) and controls (amiodarone: 10 μM concentration; DMSO: 0.1 v/v %) were added to clear-bottom, 384-well plates (PhenoPlate 384-well, black, optically clear flat bottom, tissue-culture treated, Revvity #6057302) using the Echo Liquid Handler (Labcyte).

`O=C(O)CC/C=C\C[C@@H]1CO[C@H](c2ccccc2Cl)O[C@@H]1c1ccccc1O` (racemic) was tested. Which result_ITMP did it give?
Its result_ITMP is -1.11%.

For `CC(C)(O)c1ccccc1CC[C@@H](SCC1(CC(=O)[O-])CC1)c1cccc(/C=C/c2ccc3ccc(Cl)cc3n2)c1`, which result_ITMP is on record?
The result_ITMP was 3.69%.

`CC(COc1ccccc1Cc1ccccc1)N1CCCCC1` (stereo not drawn) was tested. Which result_ITMP did it give?
Its result_ITMP is 72%.

With `CN1CCC2=C(C1)C(c1ccccc1)c1ccccc12` (stereo not drawn) as the molecule, how does the result_ITMP read?
Its result_ITMP is 6.76%.

`CC(C)Oc1ccc(-c2nc(-c3cccc4c3CCC4NCCC(=O)O)no2)cc1C#N` (stereo not drawn) was tested. Which result_ITMP did it give?
Its result_ITMP is -0.21%.

`O=C(Nc1ncc(SCCN2CCCC2)s1)[C@]1(c2ccc(S(=O)(=O)C3CC3)cc2)C[C@H]1C1CCCCC1` was tested. Which result_ITMP did it give?
The result_ITMP was 55.8%.

Which result_ITMP does the source give for `CCN(CC)CCOC(=O)C(c1ccccc1)C1CCCCC1` (stereo not drawn) here?
The result_ITMP was 52%.

With `O=C(CN1CCN(Cc2ccc3c(c2)OCO3)CC1)N1c2ccccc2Sc2ccccc21` as the molecule, how does the result_ITMP read?
The result_ITMP was 15.4%.

`CNCCC=C1c2ccccc2CCc2ccccc21` was tested. Which result_ITMP did it give?
The result_ITMP was 64.4%.

With `C[C@]12CCC(=O)C=C1C=CC1C2CC[C@@]2(C)C1CC[C@@]2(O)CCC(=O)[O-]` (stereo partly drawn) as the molecule, how does the result_ITMP read?
Its result_ITMP is -3.36%.

For `C#CC[C@H](c1nc2cc(Cl)ccc2c(=O)n1Nc1ccccc1)N(CCCN)C(=O)c1cccc(Cl)c1F`, which result_ITMP is on record?
The result_ITMP was 68.4%.

With `O=S(=O)(c1ccccc1)c1cnc2c(N3CCNCC3)cccc2c1` as the molecule, how does the result_ITMP read?
Its result_ITMP is 39.6%.

`O=C(O)c1cc(Oc2ccc([N+](=O)[O-])cc2)cc(Oc2ccc([N+](=O)[O-])cc2)c1` was tested. Which result_ITMP did it give?
The result_ITMP was -1.17%.

How did the result_ITMP turn out when `C=C1/C(=C/C=C2\CCC[C@]3(C)[C@@H]([C@H](C)/C=C/[C@@H](C)C(C)C)CC[C@@H]23)C[C@@H](O)C[C@@H]1O` was run?
The result_ITMP was -2.6%.

How did the result_ITMP turn out when `c1ccc(CNCc2ccc(CN3CCCNCCNCCCNCC3)cc2)nc1` was run?
The result_ITMP was -2%.

For `CC1(C)S[C@@H]2[C@H](NC(=O)COc3ccccc3)C(=O)N2[C@H]1C(=O)[O-]`, which result_ITMP is on record?
Its result_ITMP is -2.47%.

For `NCCCC(O)(P(=O)([O-])O)P(=O)(O)O`, which result_ITMP is on record?
The result_ITMP was 0.52%.

`CC#C[C@@H](CC(=O)[O-])c1ccc(OCc2cccc(-c3ccc(C(F)(F)F)cc3)c2)cc1` was tested. Which result_ITMP did it give?
The result_ITMP was 2.55%.

Which result_ITMP does the source give for `Nc1ccc(S(=O)(=O)[N-]c2cnc3ccccc3n2)cc1` here?
Its result_ITMP is -3.26%.

For `COc1cc(N2CCOCC2)ccc1Nc1ncc(Cl)c(Nc2ccccc2NS(C)(=O)=O)n1`, which result_ITMP is on record?
The result_ITMP was 51.4%.

Which result_ITMP does the source give for `COc1ccc2nc3ccc(Cl)cc3c(SCCCN)c2c1` here?
The result_ITMP was -9.55%.

Which result_ITMP does the source give for `COc1cc2c3cc1Oc1cc(ccc1O)C[C@@H]1c4c(cc(OC)c(O)c4Oc4ccc(cc4)C[C@@H]3N(C)CC2)CC[N+]1(C)C` here?
Its result_ITMP is -3.39%.

`CCCCCS(=O)(=O)CCCCCCCCCCn1c(-c2ccc(O)cc2)c(C)c2cc(O)ccc21` was tested. Which result_ITMP did it give?
The result_ITMP was -3.27%.

For `CN1CCCCC1CCN1c2ccccc2Sc2ccc(S(C)=O)cc21` (stereo not drawn), which result_ITMP is on record?
The result_ITMP was -0.95%.

How did the result_ITMP turn out when `Nc1nc(=O)c2c(CCc3ccc(C(=O)N[C@@H](CCC(=O)[O-])C(=O)[O-])cc3)c[nH]c2[nH]1` was run?
Its result_ITMP is -3.84%.

With `CCN(CC)CCOc1ccc(Nc2ncc3cc(-c4c(Cl)cccc4Cl)c(=O)n(C)c3n2)cc1` as the molecule, how does the result_ITMP read?
The result_ITMP was 24.2%.

How did the result_ITMP turn out when `O=C(O[C@H]1C[C@H]2CC[C@@H](C1)[N+]21CCCC1)C(O)(c1ccccc1)c1ccccc1` was run?
The result_ITMP was -3.78%.

How did the result_ITMP turn out when `Cc1c(-c2ccc(O)cc2)n(Cc2ccc(OCCN3CCCCCC3)cc2)c2ccc(O)cc12` was run?
Its result_ITMP is 57.2%.

`NCCC(Oc1ccc(C(F)(F)F)cc1)c1ccccc1` (stereo not drawn) was tested. Which result_ITMP did it give?
The result_ITMP was 62.2%.

How did the result_ITMP turn out when `O=C(NOCCO)c1cc(CN2OCCCC2=O)c(F)c(F)c1Nc1ccc(I)cc1F` was run?
Its result_ITMP is -1.3%.

Which result_ITMP does the source give for `O=C([O-])c1ccccc1Nc1cc(Cl)ccc1C(=O)[O-]` here?
Its result_ITMP is -3.54%.

Which result_ITMP does the source give for `O=C(O)c1ccc(CN2CCC(CN[C@@H]3C[C@H]3c3ccccc3)CC2)cc1` here?
Its result_ITMP is -1.25%.

`CCc1cccc(CC)c1NC(=O)N1Cc2[nH]nc(NC(=O)c3ccc(N4CCN(C)CC4)cc3)c2C1` was tested. Which result_ITMP did it give?
The result_ITMP was 3.48%.

For `CCCC[C@@H](NC(=O)[C@@H](Cc1cn(C(=O)OC)c2ccccc12)NC(=O)[C@H](CC(C)(C)C)NC(=O)N1[C@H](C)CCC[C@@H]1C)C(=O)[O-]`, which result_ITMP is on record?
The result_ITMP was -3.76%.

How did the result_ITMP turn out when `CNCCC(Oc1ccccc1OC)c1ccccc1` (stereo not drawn) was run?
Its result_ITMP is 13%.

With `C=CCN(C)CCCCCCOc1ccc(C(=O)c2ccc(Br)cc2)c(F)c1` as the molecule, how does the result_ITMP read?
The result_ITMP was 92.9%.

For `Cc1nc(=O)c2c([nH]1)CCSC2`, which result_ITMP is on record?
The result_ITMP was -2.05%.

With `N#CCc1ccccc1C#Cc1ccc(CCC(=O)O)c(F)c1` as the molecule, how does the result_ITMP read?
The result_ITMP was -8.03%.

With `Nc1nnc2[nH]c3ccccc3nc1-2` as the molecule, how does the result_ITMP read?
Its result_ITMP is -7.77%.

With `COc1cc(OC2CCN(C)CC2)ccc1Nc1ncc2c(n1)n(C1CCCC1)c(=O)n2C` as the molecule, how does the result_ITMP read?
The result_ITMP was 37.2%.

For `CS(=O)(=O)c1ccc(-c2cn3ccccc3n2)cc1`, which result_ITMP is on record?
The result_ITMP was -2.12%.

`CCCCOc1ccc(C(=O)Nc2ccc(F)cc2F)cc1` was tested. Which result_ITMP did it give?
The result_ITMP was -8.12%.

`COc1cc2nccc(Oc3ccc(NC(=O)C4(C(=O)Nc5ccc(F)cc5)CC4)cc3)c2cc1OC` was tested. Which result_ITMP did it give?
Its result_ITMP is 0.07%.

With `O=C(c1ccc(OCCN2CCCCC2)cc1)c1c(-c2ccc(O)cc2)sc2cc(O)ccc12` as the molecule, how does the result_ITMP read?
Its result_ITMP is 74.6%.

With `NC[C@@H]1O[C@H](O[C@H]2[C@@H](O)[C@H](O[C@@H]3[C@@H](O)[C@H](N)C[C@H](N)[C@H]3O[C@H]3O[C@H](CN)[C@@H](O)[C@H](O)[C@H]3N)O[C@@H]2CO)[C@H](N)[C@@H](O)[C@@H]1O` as the molecule, how does the result_ITMP read?
Its result_ITMP is -2.72%.

Which result_ITMP does the source give for `CC(C)N(C[C@H]1O[C@@H](n2cnc3c(N)ncnc32)[C@H](O)[C@@H]1O)C1CC(CCc2nc3cc(C(C)(C)C)ccc3[nH]2)C1` (stereo partly drawn) here?
Its result_ITMP is -3.75%.

For `CN(C)CC(O)Cn1c2ccc(Br)cc2c2cc(Br)ccc21` (stereo not drawn), which result_ITMP is on record?
The result_ITMP was 28.6%.

Which result_ITMP does the source give for `C/C=C1/[C@H]2C=C(C)C[C@]1(N)c1ccc(=O)[nH]c1C2` here?
The result_ITMP was -2.16%.

How did the result_ITMP turn out when `CN(C)[C@@H](CCOc1cccc2ccccc12)c1ccccc1` was run?
Its result_ITMP is 43.4%.

Which result_ITMP does the source give for `CC(C)(C)C(=O)Oc1ccc(S(=O)(=O)Nc2ccccc2C(=O)NCC(=O)[O-])cc1` here?
The result_ITMP was -1.15%.

For `CN1[C@@H]2CC[C@H]1C[C@@H](OC(=O)C(O)c1ccccc1)C2` (stereo partly drawn), which result_ITMP is on record?
The result_ITMP was -3.26%.

For `O=c1ccn([C@@H]2O[C@H](COP(=O)([O-])OP(=O)([O-])OP(=O)([O-])O)C(O)C2O)c(=O)[nH]1` (stereo partly drawn), which result_ITMP is on record?
The result_ITMP was 0.02%.

`O=C(O[C@H]1CN2CCC1CC2)N1CCc2ccccc2[C@@H]1c1ccccc1` was tested. Which result_ITMP did it give?
Its result_ITMP is 59.2%.

Which result_ITMP does the source give for `Nc1ncnc2c1c(-c1cccc(OCc3ccccc3)c1)cn2C1CC(CN2CCCC2)C1` (stereo in doubt) here?
Its result_ITMP is 41.5%.
